TrxR1 substrate: substrates of rat thioredoxin reductase 1; O89049; purified TrxR1 substrate turnover, NADPH consumption readout; Potency, µM (series often up to 114 µM), for the others: at the top dose activity change, negative = substrate turnover; 0.01% of 390,000 active; note: % is set by controls: 0 for no effect and ±100 for the full control effect; nearly all actives have a fitted effect of over 50% in size
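Rat TrxR1, dispensed at 90 nM, was prereduced with 400 uM NADPH (final) for 5 min at ~22 deg C, then incubated with compound 15 min before 400 uM selenite. A first-read NADPH fluorescence drop versus no-compound background flagged substrates.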
TrxR1 inh: blocks rat thioredoxin reductase 1. recombinant rTrxR1, NADPH fluorescence consumption, selenite substrate. AID 588453. O89049. 1% of 390,000 active. Potency, µM (doses to about 114 µM), inactives show at the highest dose activity change, negative = inhibition, actives largely listed as inhibitors; note: % is set by controls: 0 for no effect and ±100 for the full control effect; nearly all actives have a fitted effect of over 65% in size
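Rat TrxR1 (90 nM in the dispensed reagent) was pre-reduced with 400 uM NADPH for 5 min at room temperature, then incubated with compound for 15 min. After 400 uM selenite was added, NADPH fluorescence (Ex 340/Em 450 nm) was followed for 8 min.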
mIDH1 inhibitor: inhibitors of human mutant IDH1 R132H. IDH1-R132H enzyme, NADPH consumption, diaphorase/resazurin fluorescence. AID 602179. O75874. Potency, µM (series often up to 76.6 µM), for the others: top-dose activity change, negative = inhibition, most hits filed as inhibitors. 0.093% of 390,000 active; note: % is set by controls: 0 for no effect and ±100 for the full control effect; nearly all actives have a fitted effect of over 65% in size
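IDH1-R132H (0.5 ug/mL dispensed) in pH 7.5 Tris buffer was preincubated 30 min with compound, then given a substrate mix of 0.016 mM NADPH and 2 mM alpha-KG for 80 min at room temperature; remaining NADPH was read by diaphorase/resazurin fluorescence.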
Apoferritin bind: candidate novel general anesthetic via apoferritin binding. AID 485281. P02791. 0.074% of 350,000 active. Potency, µM (doses to about 77.5 µM), for the others: top-dose activity change, negative = displacement, most hits filed as inhibitors. apoferritin/1-aminoanthracene competitive binding, fluorescence; note: % is set by controls: 0 for no effect and ±100 for the full control effect; nearly all actives have a fitted effect of over 20% in size
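10 uM apoferritin + 50% sat. 1-AMA, PBS; cpd 10 min RT; Ex380/Em535 endpoint; normalized to free probe vs complex; 4-param Hill fit; propofol titration as pos. ctrl.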
GRP78 ERSR act: inducers of ER stress response in human glioma cells; U87-MG GRP78 promoter luciferase reporter, 16 h; Potency, µM, inactives show at the highest dose activation, hits mostly activators; 0.02% of 420,000 active; AID 602332; note: series mostly up to about 76 µM; % of control where 0% means no effect; nearly all actives have a fitted effect of over 35% in size
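ERSR induction read as luciferase luminescence (Bright-Glo, 10 min at room temperature) in stably transfected human U87-MG glioma cells exposed to compounds for 16 h, using GRP78 as sensor.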
ALOX12 inh: ALOX12 (human) lipoxygenase inhibition; purified 12hLO, xylenol orange hydroperoxide absorbance; Potency, µM (titrated, usually from 108 µM), for inactives: top-dose activity change, negative = inhibition, hits mostly inhibitors; 1.1% of 580,000 active; AID 1671190; note: % is set by controls: 0 for no effect and ±100 for the full control effect
Target sequence (P18054 whole entry, looked up): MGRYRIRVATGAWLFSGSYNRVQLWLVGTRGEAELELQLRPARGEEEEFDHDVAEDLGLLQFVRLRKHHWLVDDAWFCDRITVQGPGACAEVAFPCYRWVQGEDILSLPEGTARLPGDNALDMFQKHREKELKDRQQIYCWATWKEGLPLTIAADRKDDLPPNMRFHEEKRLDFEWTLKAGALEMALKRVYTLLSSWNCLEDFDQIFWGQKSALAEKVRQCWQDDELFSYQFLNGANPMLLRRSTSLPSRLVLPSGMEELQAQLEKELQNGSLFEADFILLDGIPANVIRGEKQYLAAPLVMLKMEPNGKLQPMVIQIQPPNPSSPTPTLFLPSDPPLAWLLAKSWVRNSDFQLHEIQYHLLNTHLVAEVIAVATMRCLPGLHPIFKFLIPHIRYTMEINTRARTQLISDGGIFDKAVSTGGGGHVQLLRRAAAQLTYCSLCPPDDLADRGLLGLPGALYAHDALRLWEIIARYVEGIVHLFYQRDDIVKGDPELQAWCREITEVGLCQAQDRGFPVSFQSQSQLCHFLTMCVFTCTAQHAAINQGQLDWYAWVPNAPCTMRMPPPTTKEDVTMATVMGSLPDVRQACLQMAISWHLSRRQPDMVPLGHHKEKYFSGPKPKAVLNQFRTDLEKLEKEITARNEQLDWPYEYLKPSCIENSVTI
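Hydroperoxide product was detected by ferrous iron/xylenol orange as the 573 to 405 nm absorbance ratio. Arachidonic acid at 40 uM (final) was turned over for 30 min at room temperature by 150 nM human 12hLO, pH 7.0 Hepes buffer, after 15 min compound preincubation.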
* marks the source's active call; other numbers are inactive results; ? = inconclusive; · = not tested or not shown; ! = not confirmed by another sample; [ ] = dose if it differs, or a comment. A selection: hits, their analogues and other compounds. The true share with any hit is near 1.7%. Calls come from the whole dose curve; as a rule, active = well fitted curve in the direction sought with a large enough effect; inconclusive = small, poorly fitted or top-dose-only effect, or another doubt; inactive = no such curve, though single readings can be large; an effect the other way counts as inactive or inconclusive. Potency is the fitted concentration of half-maximal effect.

SMILES	TrxR1 substrate	TrxR1 inh	mIDH1 inhibitor	Apoferritin bind	GRP78 ERSR act	ALOX12 inh
COc1ccc(NC(=O)c2ccc(Cl)nc2)cc1S(=O)(=O)N1CCOCC1	-1%	7%	12%	·	-1%	419%
O=C(Nc1c(-c2ccccc2)[nH][nH]c1=O)c1ccc2c(c1)OCO2	·	·	·	·	·	-2%
COc1ccccc1CNC(=O)CCC[C@@H]1[C@H]2CCCN3CCC[C@@H](CN1C(=O)c1cccnc1)[C@@H]23	·	·	·	·	·	21%
CCc1ccc2oc(C(=O)Nc3ccc(S(=O)(=O)Nc4cc(C)nc(C)n4)cc3)cc(=O)c2c1	·	·	·	·	·	18µM*
CC(=O)Nc1ccc(N(C(=O)c2cnccn2)C(C(=O)NC2CCCCC2)c2ccc(O)cc2)cc1 (centres undefined)	12%[57.1 µM]	7.1µM*	0%	-19%	-3%	-25%
CCN1CCC2(CC1)OCCN2C(=O)c1cc(=O)c2ccccc2o1	·	·	·	·	·	-8%
Cc1cccc(N(C(=O)c2sc(C)nc2C)C(C(=O)NCc2ccco2)c2ccccc2)c1 (centres undefined)	6%	1%	2%	-3%	-5%	-5%
CCCCCn1nc(C(=O)Nc2nnc(C(C)C)s2)c2ccccc2c1=O	·	·	·	·	·	-53%
Cc1cc(C(=O)CSc2nnc(C(C)Oc3ccccc3F)o2)c(C)n1C1CC1 (centres undefined)	·	·	·	·	·	31%
OCCCNC(=S)NC1CC2CCC1C2 (centres undefined)	·	·	·	·	·	-7%
CCN(/C=N/c1sc2c(c1C#N)CCCCC2)CC	0%[57.1 µM]	6%[57.1 µM]	1%	9%	5%	45µM*
CC1(C)C(=O)C=CC(=O)C(C)(C)C(=O)C=CC(=O)C(C)(C)C2=CC=C(O2)C(C)(C)C(=O)C=CC1=O	-8%	16µM*	3%	·	9%	-8%
Cc1cc(C)c(S(=O)(=O)N2CCCC2c2cc(C(C)C)on2)c(C)c1 (centres undefined)	·	·	·	·	·	-6%
CCOC(=O)c1c(NC(=O)C2=C(C)NC(=S)NC2c2ccc(C)cc2)sc(C)c1C (centres undefined)	13%[57.1 µM]	21%[57.1 µM]	-7%	127%	-4%	18µM*
CC(NO)C(C)(C)NO (centres undefined)	10%	2%[57.1 µM]	0%	1%	-4%	22µM*!
O=C(O)c1cccc(-n2cccc2/C=C2/NC(=O)N(c3ccc(Cl)cc3)C2=O)c1	-10%[57.1 µM]	?	-1%	-8%	1%	7.9µM*
CC(C)C(NC(=O)COc1ccc2ccccc2c1)C(=O)N/N=C/C=C/c1ccccc1 (centres undefined)	10%	33%	9%	-4%	0%	8.9µM*
Cc1ccc(S(=O)(=O)C=C(c2ccccc2)c2ccccc2)cc1	·	·	·	·	·	-25%
Cc1ccccc1N=Cc1cccc(O)c1O	?	71µM*	4%	-8%	?	·
Cc1nn(-c2ccc(C(F)(F)F)cc2)c(C)c1[C@@H]1C=C[C@@H](NC(=O)NC(C)C)C1	·	·	·	·	·	11µM*
COC(=O)C(CC(=O)c1ccc(Br)cc1)n1nc(C)cc1C (centres undefined)	9%	8.9µM*	-2%	-1%	-4%	-8%
COc1ccc(C2=NO[C@@H]3C(=O)N(c4ccc(C)cc4C)C(=O)[C@H]23)cc1OC	13%	22µM*	6%	?	-5%	39%
CCS(=O)(=O)NCC1(COc2ccc(S(C)(=O)=O)cc2)C[C@@H](O)[C@@H](O)C1 (some centres undefined)	·	·	·	·	·	13µM*
N#CCCn1cc(/C=N/O)c(-c2ccccc2)n1	-8%	6%	5%	-13%	-5%	18%
Cc1[nH]nc(CCC(=O)N[C@H]2CN(CCC(=O)O)C[C@@H]2C(C)C)c1C	·	·	·	·	·	1%
SMILES	TrxR1 substrate	TrxR1 inh	mIDH1 inhibitor	Apoferritin bind	GRP78 ERSR act	ALOX12 inh
N#CC1=C(N)SC(N)=C(C#N)C1c1ccc([N+](=O)[O-])cc1	-1%	50µM*	-5%	-11%	-2%	?
Oc1ccc(Cl)cc1CNc1cnc2ccccc2c1	26%	4%	16%	?	9%	40µM*
COc1ccc(CCN(C)C/C=C/c2ccccc2[N+](=O)[O-])cc1OC	4%	13%	4%	-4%	-4%	0.89µM*
Cc1ccc(NC(=S)Nc2cc(-c3ccccc3)[nH]n2)cc1Cl	-5%[57.1 µM]	-36%	1%	-20%	0%	?
Cc1occc1C(=O)OCC(=O)c1sc2ccccc2c1C	·	·	·	·	·	32µM*
O=C(NCc1ccncc1)C1(c2cccc(C(F)(F)F)c2)CCOCC1	·	·	·	·	·	23%
N#C/C(=C\c1cc(Br)c(Br)o1)c1nc2ccccc2[nH]1	·	·	·	·	·	11µM*
CCCc1nnc(NC(=O)c2ccc3[nH]c(C)cc(=O)c3c2)s1	·	·	·	·	·	7%
Cc1oc(-c2ccc(Cl)cc2)nc1CS(=O)CC(=O)NC1CCCCCC1 (centres undefined)	-3%	?	-9%	?	-3%	-4%
CCn1c(SCc2ccccc2Br)nc2cc(S(N)(=O)=O)ccc21	·	·	·	·	·	-14%
COc1ccc(/C(O)=C2/C(=O)C(=O)N(CCN3CCOCC3)C2c2ccccn2)cc1 (centres undefined)	-3%	50µM*	-2%	-11%	8%	-4%
CCS(=O)(=O)C1=NN2C(=N)/C(=C\c3ccc(SCc4ccco4)o3)C(=O)N=C2S1	-4%	?	5%	-12%	1%	35µM*
CC(C)(C)C(=O)NC(=S)NCc1ccccc1	-9%	?	3%	-1%	-2%	40µM*
O=C(C1CCCO1)N1CCN(Cc2c(O)ccc3ccccc23)CC1 (centres undefined)	9%	7.1µM*	13%	?	6%	?
COc1ccc(/C=N/NC(N)=S)cc1	-11%	-25%	3%	-2%	-2%	25µM*
Cc1ccc(NC(=O)N2C[C@@H](F)C[C@H]2C(=O)N2CCCCC2)cc1	·	·	·	·	·	18%
CCOC(=O)C1C(=O)C=C(c2ccc(Br)cc2)CC1c1ccccc1 (centres undefined)	·	·	·	·	·	49%
CCC1S/C(=N/N=C/c2ccco2)N(Cc2ccccc2C)C1=O (centres undefined)	-1%	-16%	1%	0%	-5%	?
O=C(C1CC1)N1CCC2(CC1)NC(=O)N(c1cccc(Cl)c1)N2	·	·	·	·	·	1.4µM*
CCc1ccc(-c2noc(CN3CCc4cc(OC)c(OC)cc4C3)n2)cc1	·	·	·	·	·	-58%
CCOC(=O)c1cnc2c(OC)cccc2c1N1CCN(c2ccccc2F)CC1	-6%	12%	-18%	8.9µM*	-2%	?
CCNc1ccc(S(=O)(=O)N(C)C)cc1[N+](=O)[O-]	-7%	3%	-10%	-9%	-3%	45µM*
